Among all 5,500 compounds or so, about 2,000 (36%) were called active. Roughly 18% stayed inconclusive and do not appear here. This is one part of the list. Values without a mark were called inactive. Cut-off read from the data, not from the text of the source: active = normalized growth mostly below about 0.91 (no sharp cut-off); inconclusive = no clear call, values can overlap the other calls; inactive = mostly above about 0.92.
Test: chemical genetic growth profiling, strain panel (AID 1159580);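 note: tested at 20 µM; growth read once vehicle control cultures reached saturation at 30 °C; 1 = growth at the plate median or of vehicle wells; lower values mean less growth of the strain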
Settings: S. cerevisiae deletion strains, growth OD

COC(=O)C1=C(C)NC(C)=C(C(=O)OCC(C)C)C1c1ccccc1[N+](=O)[O-] (centres undefined)
normalized growth (locus YAL021C, strain ccr4, active compounds read low): 0.0808 (active)
normalized growth (locus YAL026C, strain drs2, active compounds read low): 0.216 (active)
normalized growth (locus YAL030W, strain snc1, active compounds read low): 0.239 (active)
normalized growth (locus YBL061C, strain skt5, active compounds read low): 0.19 (active)
normalized growth (locus YBR009C, strain hhf1, active compounds read low): 0.224 (active)
normalized growth (locus YBR023C, strain chs3, active compounds read low): 0.176 (active)
normalized growth (locus YBR171W, strain sec66, active compounds read low): 0.898
normalized growth (locus YBR231C, strain swc5, active compounds read low): 0.212 (active)
normalized growth (locus YBR279W, strain paf1, active compounds read low): 0.451 (active)
normalized growth (locus YCL011C, strain gbp2, active compounds read low): 0.257 (active)
normalized growth (locus YCL016C, strain dcc1, active compounds read low): 0.462 (active)
normalized growth (locus YCL069W, strain vba3, active compounds read low): 0.413 (active)
normalized growth (locus YCR088W, strain abp1, active compounds read low): 0.39 (active)
normalized growth (locus YDL005C, strain med2, active compounds read low): 0.193 (active)
normalized growth (locus YDL040C, strain nat1, active compounds read low): 0.953
normalized growth (locus YDR001C, strain nth1, active compounds read low): 0.468 (active)
normalized growth (locus YDR069C, strain doa4, active compounds read low): 0.0857 (active)
normalized growth (locus YDR137W, strain rgp1, active compounds read low): 0.866
normalized growth (locus YDR159W, strain sac3, active compounds read low): 0.958
normalized growth (locus YDR195W, strain ref2): 1.06
normalized growth (locus YDR297W, strain sur2, active compounds read low): 0.167 (active)
normalized growth (locus YDR334W, strain swr1, active compounds read low): 0.24 (active)
normalized growth (locus YDR335W, strain msn5, active compounds read low): 0.814 (active)
normalized growth (locus YDR392W, strain spt3, active compounds read low): 0.122 (active)
normalized growth (locus YEL003W, strain gim4, active compounds read low): 0.463 (active)
normalized growth (locus YEL037C, strain rad23, active compounds read low): 0.296 (active)
normalized growth (locus YEL061C, strain CIN8 (second series), active compounds read low): 0.33 (active)
normalized growth (locus YER015W, strain faa2, active compounds read low): 0.177 (active)
normalized growth (locus YER016W, strain bim1, active compounds read low): 0.52 (active)
normalized growth (locus YER111C, strain swi4, active compounds read low): 0.945
normalized growth (locus YER155C, strain BEM2 (second series), active compounds read low): 0.259 (active)
normalized growth (locus YFR010W, strain ubp6, active compounds read low): 0.382 (active)
normalized growth (locus YGL167C, strain pmr1, active compounds read low): 0.214 (active)
normalized growth (locus YGL173C, strain kem1, active compounds read low): 0.098 (active)
normalized growth (locus YGL227W, strain vid30, active compounds read low): 0.769 (active)
normalized growth (locus YGL240W, strain doc1, active compounds read low): 0.259 (active)
normalized growth (locus YGL253W, strain hxk2, active compounds read low): 0.303 (active)
normalized growth (locus YHR013C, strain ard1, active compounds read low): 0.209 (active)
normalized growth (locus YHR027C, strain rpn1, active compounds read low): 0.164 (active)
normalized growth (locus YHR030C, strain SLT2, active compounds read low): 0.472 (active)
normalized growth (locus YHR079C, strain IRE1, active compounds read low): 0.385 (active)
normalized growth (locus YHR142W, strain chs7, active compounds read low): 0.209 (active)
normalized growth (locus YJL092W, strain hpr5, active compounds read low): 0.422 (active)
normalized growth (locus YJL095W, strain BCK1 (second series), active compounds read low): 0.112 (active)
normalized growth (locus YJL095W, strain BCK1, active compounds read low): 0.35 (active)
normalized growth (locus YJL115W, strain asf1, active compounds read low): 0.424 (active)
normalized growth (locus YJL129C, strain trk1, active compounds read low): 0.852 (active)
normalized growth (locus YJL154C, strain vps35, active compounds read low): 0.344 (active)
normalized growth (locus YJL164C, strain tpk1, active compounds read low): 0.16 (active)
normalized growth (locus YJL166W, strain qcr8, active compounds read low): 0.177 (active)
normalized growth (locus YJL187C, strain SWE1, active compounds read low): 0.206 (active)
normalized growth (locus YJR066W, strain TOR1, active compounds read low): 0.57 (active)
normalized growth (locus YKL160W, strain elf1, active compounds read low): 0.486 (active)
normalized growth (locus YKR026C, strain gcn3, active compounds read low): 0.559 (active)
normalized growth (locus YKR091W, strain srl3, active compounds read low): 0.589 (active)
normalized growth (locus YLL001W, strain dnm1, active compounds read low): 0.42 (active)
normalized growth (locus YLL026W, active compounds read low): 0.333 (active)
normalized growth (locus YLL041C, strain sdh2, active compounds read low): 0.279 (active)
normalized growth (locus YLR027C, strain aat2, active compounds read low): 0.22 (active)
normalized growth (locus YLR113W, strain HOG1, active compounds read low): 0.308 (active)
normalized growth (locus YLR221C, strain rsa3, active compounds read low): 0.342 (active)
normalized growth (locus YLR258W, strain gsy2, active compounds read low): 0.209 (active)
normalized growth (locus YLR262C, strain YPT6 (second series), active compounds read low): 0.114 (active)
normalized growth (locus YLR320W, strain mms22, active compounds read low): 0.159 (active)
normalized growth (locus YLR342W, strain FKS1, active compounds read low): 0.163 (active)
normalized growth (locus YLR357W, strain rsc2, active compounds read low): 0.452 (active)
normalized growth (locus YLR370C, strain arc18, active compounds read low): 0.273 (active)
normalized growth (locus YLR384C, strain iki3, active compounds read low): 0.75 (active)
normalized growth (locus YML120C, strain ndi1, active compounds read low): 0.978
normalized growth (locus YMR058W, strain fet3, active compounds read low): 0.0888 (active)
normalized growth (locus YMR125W, strain sto1, active compounds read low): 0.462 (active)
normalized growth (locus YMR129W, active compounds read low): 0.633 (active)
normalized growth (locus YMR205C, strain PFK2, active compounds read low): 0.179 (active)
normalized growth (locus YMR231W, strain pep5, active compounds read low): 0.141 (active)
normalized growth (locus YNL071W, strain lat1, active compounds read low): 0.194 (active)
normalized growth (locus YNL183C, strain NPR1, active compounds read low): 0.561 (active)
normalized growth (locus YNL209W, strain ssb2, active compounds read low): 0.111 (active)
normalized growth (locus YNL248C, strain rpa49, active compounds read low): 0.488 (active)
normalized growth (locus YNL322C, strain KRE1 (second series), active compounds read low): 0.403 (active)
normalized growth (locus YNR049C, strain mso1, active compounds read low): 0.551 (active)
normalized growth (locus YOR001W, strain rrp6, active compounds read low): 0.952
normalized growth (locus YOR070C, strain gyp1, active compounds read low): 0.492 (active)
normalized growth (locus YOR080W, strain dia2, active compounds read low): 0.958
normalized growth (locus YOR083W, strain WHI5, active compounds read low): 0.43 (active)
normalized growth (locus YOR106W, strain vam3, active compounds read low): 0.135 (active)
normalized growth (locus YOR231W, strain MKK1, active compounds read low): 0.513 (active)
normalized growth (locus YOR265W, strain rbl2, active compounds read low): 0.204 (active)
normalized growth (locus YOR270C, strain vph1, active compounds read low): 0.153 (active)
normalized growth (locus YOR290C, strain snf2, active compounds read low): 0.912
normalized growth (locus YPL051W, strain arl3, active compounds read low): 0.129 (active)
normalized growth (locus YPL078C, strain atp4, active compounds read low): 0.94
normalized growth (locus YPL106C, strain sse1, active compounds read low): 0.299 (active)
normalized growth (locus YPL240C, strain hsp82, active compounds read low): 0.242 (active)
normalized growth (locus YPL256C, strain CLN2, active compounds read low): 0.415 (active)

— PubChem BioAssay AID1159580 (chemical genetic matrix, 2015)
